Records with an inconclusive call do not appear. The source made the active and inactive calls. Unless noted, calls come from the whole dose curve; as a rule, active = well fitted curve in the direction sought with a large enough effect in the repeat runs; inconclusive = weak or mixed curves; inactive = no such curve, though single readings can be large; an effect the other way counts as inactive or inconclusive.
Columns and labels:
[1] = molecular target: Luciferin 4-monooxygenase (Photinus pyralis) (UniProt P08659); assay: qHTS assay to identify small molecule inhibitors of firefly luciferase (AID 1224835); note: nearly all actives have a fitted effect of over 25% in size
Luciferin 4-monooxygenase (Photinus pyralis), sequence (P08659 whole entry, looked up): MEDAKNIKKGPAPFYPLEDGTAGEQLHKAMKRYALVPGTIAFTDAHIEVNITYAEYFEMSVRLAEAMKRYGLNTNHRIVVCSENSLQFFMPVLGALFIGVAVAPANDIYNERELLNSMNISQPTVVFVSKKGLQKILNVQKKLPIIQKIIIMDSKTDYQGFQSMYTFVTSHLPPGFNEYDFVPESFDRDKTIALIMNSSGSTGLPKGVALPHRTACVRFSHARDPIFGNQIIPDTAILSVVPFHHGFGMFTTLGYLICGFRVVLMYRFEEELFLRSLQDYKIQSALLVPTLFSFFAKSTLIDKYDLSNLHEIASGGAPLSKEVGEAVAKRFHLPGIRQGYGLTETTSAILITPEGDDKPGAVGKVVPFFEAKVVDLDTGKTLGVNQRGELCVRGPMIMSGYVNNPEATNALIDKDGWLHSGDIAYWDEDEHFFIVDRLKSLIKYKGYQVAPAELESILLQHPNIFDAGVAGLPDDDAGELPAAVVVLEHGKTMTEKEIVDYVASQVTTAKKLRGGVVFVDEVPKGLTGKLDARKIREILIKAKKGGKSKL
In short: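 Quantitative HTS format; KM concentrations of both substrates. Purified P. pyralis FLuc activity quantified from luminescence images.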

[2] = qHTS assay to identify small molecule agonists of the constitutive androstane receptor (CAR) signaling pathway - cell viability counter screen (AID 1224836); note: nearly all actives have a fitted effect of over 45% in size
In short: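 Using CellTiter-Fluor, viability of HepG2 cells harbouring hCAR and CYP2B6-2.2kb was measured following 23 h incubation with a 15-concentration compound series plus PK11195 (0.75 uM final).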

[3] = qHTS assay to identify small molecule antagonists of the constitutive androstane receptor (CAR) signaling pathway - cell viability counter screen (AID 1224837); note: nearly all actives have a fitted effect of over 45% in size
In short: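 To flag cytotoxic false antagonists, HepG2 hCAR/CYP2B6-2.2kb cells were treated 23 hr with 15-concentration compound series and 50 nM CITCO at 37 C/5% CO2; CellTiter-Fluor fluorescence was the measured end point.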

[4] = molecular target: Nuclear receptor subfamily 1 group I member 3 (Homo sapiens) (UniProt Q14994); assay: qHTS assay to identify small molecule antagonists of the constitutive androstane receptor (CAR) signaling pathway (AID 1224838);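 note: HepG2 cells stably expressing hCAR with CYP2B6 luciferase reporter stimulated by CITCO; nearly all actives have a fitted effect of over 40% in size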
Nuclear receptor subfamily 1 group I member 3 (Homo sapiens), sequence (Q14994 whole entry, looked up): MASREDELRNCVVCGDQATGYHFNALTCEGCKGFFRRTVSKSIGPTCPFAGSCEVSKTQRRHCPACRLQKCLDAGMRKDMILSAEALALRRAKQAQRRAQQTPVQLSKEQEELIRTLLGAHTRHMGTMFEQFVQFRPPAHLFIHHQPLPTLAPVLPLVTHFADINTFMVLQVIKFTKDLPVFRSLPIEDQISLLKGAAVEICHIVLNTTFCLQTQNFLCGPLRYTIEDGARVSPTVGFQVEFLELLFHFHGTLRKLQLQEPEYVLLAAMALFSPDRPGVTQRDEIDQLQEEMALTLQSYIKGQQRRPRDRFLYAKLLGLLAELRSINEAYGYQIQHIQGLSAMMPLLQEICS
In short: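 Human hepatoma HepG2 cells expressing hCAR and a CYP2B6 promoter (2.2 kb) luciferase construct; compound titration (15 points) with 50 nM CITCO final, 24 h at 37 C/5% CO2; luminescence via ONE-Glo after 30 min at room temperature.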

[5] = molecular target: Nuclear receptor subfamily 1 group I member 3 (Homo sapiens) (UniProt Q14994); assay: qHTS assay to identify small molecule agonists of the constitutive androstane receptor (CAR) signaling pathway (AID 1224839);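 note: HepG2 cells stably carrying human CAR and a CYP2B6 luciferase reporter; nearly all actives have a fitted effect of over 15% in size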
In short: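 Double-stable HepG2 cells (hCAR, CYP2B6-2.2kb) seeded 4 h before compound addition. Exposure 24 h with 0.75 uM PK11195 final. Luciferase detected by ONE-Glo.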

[6] = qHTS assay to identify small molecule antagonists of the estrogen related receptor signaling pathway with the pleiotropic PPARgamma coactivator (PGC) from Tox21 10K library - cell viability counter screen (AID 1224840; active = well fitted cell-killing curve with a large enough effect in the repeat runs, not every such curve was filed as active; note: nearly all actives have a fitted effect of over 40% in size)
In short: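 Seeded PGC/ERR cells (2,000/well, 6 h, 37 C/5% CO2) get compound by pin tool; 17.5 h incubation at 37 C; CellTiter-Fluor added, 30 min, fluorescence measured.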

[7] = qHTS assay to identify small molecule antagonists of the estrogen related receptor signaling pathway with the pleiotropic PPARgamma coactivator (PGC) from Tox21 10K library (AID 1224841; call rule not given here; note: actives are mostly falling curves and most rising ones were filed inactive; nearly all actives have a fitted effect of over 50% in size)
In short: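 Test chemicals dissolved in DMSO were applied to pre-incubated (6 h) PGC/ERR cells at 2,000 cells/well for an 18 h, 37 C treatment; reporter luminescence was then read using One-Glo.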

[8] = qHTS assay to identify small molecule agonists of the estrogen related receptor signaling pathway with the pleiotropic PPARgamma coactivator (PGC) from Tox21 10K library (AID 1224842); note: nearly all actives have a fitted effect of over 15% in size
In short: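 PGC/ERR reporter cells (NTP line) were seeded 2,000 per well, rested 6 h at 37 C/5% CO2, then pin-dosed with compounds in DMSO for 18 h at 37 C; luciferase read by One-Glo luminescence after 30 min at room temperature.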

[9] = molecular target: Thyrotropin receptor (Homo sapiens) (UniProt P16473); assay: qHTS assay to identify small molecule agonists of the thyroid stimulating hormone receptor (TSHR) signaling pathway (AID 1224843; calls by dose curve; note: nearly all actives have a fitted effect of over 45% in size)
Thyrotropin receptor (Homo sapiens), sequence (P16473 whole entry, looked up): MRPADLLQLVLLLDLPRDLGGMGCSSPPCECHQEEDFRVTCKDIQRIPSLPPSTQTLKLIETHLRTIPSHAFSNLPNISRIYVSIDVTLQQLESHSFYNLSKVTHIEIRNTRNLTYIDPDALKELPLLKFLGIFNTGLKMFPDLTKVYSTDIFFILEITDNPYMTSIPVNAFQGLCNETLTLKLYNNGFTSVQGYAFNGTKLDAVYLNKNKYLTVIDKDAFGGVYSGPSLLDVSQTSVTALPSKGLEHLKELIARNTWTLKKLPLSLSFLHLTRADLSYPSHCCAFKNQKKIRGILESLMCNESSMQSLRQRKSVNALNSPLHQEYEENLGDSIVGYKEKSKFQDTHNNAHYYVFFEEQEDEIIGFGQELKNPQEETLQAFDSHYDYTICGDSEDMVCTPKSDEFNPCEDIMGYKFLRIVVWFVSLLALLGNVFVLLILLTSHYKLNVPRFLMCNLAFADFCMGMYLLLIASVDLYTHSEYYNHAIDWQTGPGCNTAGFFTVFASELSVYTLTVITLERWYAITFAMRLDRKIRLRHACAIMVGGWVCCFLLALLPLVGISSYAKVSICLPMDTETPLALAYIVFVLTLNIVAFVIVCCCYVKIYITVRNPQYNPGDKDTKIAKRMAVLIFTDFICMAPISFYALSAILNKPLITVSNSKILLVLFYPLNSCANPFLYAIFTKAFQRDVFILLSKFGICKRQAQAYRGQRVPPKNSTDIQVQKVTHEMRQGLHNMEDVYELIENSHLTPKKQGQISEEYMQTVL
In short: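 Using 15 concentrations per compound in triplicate, cAMP production was monitored in TSHR-HEK293 cells after 30 min compound incubation at RT; HTRF reagents followed, with fluorescence intensity recorded after 1 h.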

[10] = qHTS assay to identify small molecule agonists of H2AX (AID 1224845; active = well fitted activation curve with a large enough effect in the signal ratio in the repeat runs, not every such curve was filed as active; the % refers to the signal ratio)
In short: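 Wild-type CHO-K1 cells plated overnight, then exposed 3 hr at 37C to compounds at 15 concentrations (0.76% DMSO). Lysed, then HTRF anti-pH2AX(S139)-cryptate/anti-H2AX-d2 detection after 24 hr at room temperature; emissions 665 and 620 nm.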

[11] = qHTS assay to identify small molecule agonists of H2AX - cell viability counter screen (AID 1224847; calls by dose curve; note: nearly all actives have a fitted effect of over 30% in size; note: potency is the fitted concentration of half-maximal effect; for activity change, negative = cytotoxicity: top concentration of the series differs between compounds)
In short: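 Quantitative HTS viability measurement: CHO-K1 wild-type cells in serum (10% FBS) medium, short 3 hr drug exposure at 37C with 0.76% DMSO, CellTiter-Glo luminescent detection.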

[12] = qHTS assay to identify small molecule antagonists of the estrogen related receptor (ERR) signaling pathway from Tox21 library (AID 1224848); note: nearly all actives have a fitted effect of over 50% in size
In short: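 Tox21 10K compounds in DMSO tested for ERR pathway antagonism in NTP's ERR cell line; 18 h, 37 C exposure; ONE-Glo luminescence.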

[13] = qHTS assay to identify small molecule agonists of the estrogen related receptor (ERR) signaling pathway from Tox21 library (AID 1224849; calls by dose curve; note: nearly all actives have a fitted effect of over 15% in size); conditions: ERR reporter cell line, ONE-Glo luciferase, 18 h; at 92.4 µM (top of the series) unless noted
In short: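 Tox21 compounds tested for ERR agonism in an NTP reporter cell line: 18 h treatment at 37 C, then ONE-Glo luminescence.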

[14] = qHTS RealTime-Glo MT Cell Viability Assay in HepG2 cells - 24 hour (AID 1224867); note: nearly all actives have a fitted effect of over 50% in size
In short: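 qHTS, HepG2, 600 cells/well, RealTime-Glo (NanoLuc + prosubstrate) added with cells; 5 h preincubation; DMSO compound addition; 37 C; luminescence at 0/8/16/24/32/40 h.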

[15] = qHTS RealTime-Glo MT Cell Viability Assay in HEK293 cells - 32 hour (AID 1224868); note: top concentration of the series differs between compounds; nearly all actives have a fitted effect of over 50% in size
In short: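 Assay medium contained NanoLuc luciferase plus cell-permeant prosubstrate, added with HEK293 cells at 600 cells/well. After 5 h at 37 C/5% CO2 compounds were added; plates stayed at 37 C for 40 h with serial luminescence reads.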

[16] = A CellTox Green Cytotoxicity Assay to monitor cytotoxicity in HEK293 cells - 0 hour (AID 1224869); note: nearly all actives have a fitted effect of over 50% in size
In short: (§1)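 Tox21 screen in HEK293: membrane-impermeant cyanine dye fluoresces on binding dead-cell DNA; compound pinned 5 h post-seeding, plates held at 37 C, signal read repeatedly through 40 h.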

[17] = qHTS RealTime-Glo MT Cell Viability Assay in HepG2 cells - 40 hour (AID 1224870); note: nearly all actives have a fitted effect of over 50% in size
In short: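 HepG2 cells mixed with RealTime-Glo MT reagents (NanoLuc plus cell-permeant prosubstrate) were seeded at 600 cells/well, incubated 5 h at 37 C/5% CO2, then pinned with compounds in DMSO; nonlytic luminescence tracked viability during 40 h treatment.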

[18] = A CellTox Green Cytotoxicity Assay to monitor cytotoxicity in HEK293 cells - 40 hour (AID 1224871); note: nearly all actives have a fitted effect of over 45% in size; note: potency is the fitted concentration of half-maximal effect
In short: as §1

[19] = qHTS assay to identify small molecule agonists of the hypoxia (HIF-1) signaling pathway - cell viability counter screen (AID 1224844; calls by dose curve; note: nearly all actives have a fitted effect of over 50% in size)
In short: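 HRE-bla ME-180; 0.5% dFBS; cpd 17 h, 37C, 5% CO2; CellTiter-Glo lum., 30 min RT, post-FRET read, same wells.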

[20] = qHTS assay to identify small molecule agonists of the hypoxia (HIF-1) signaling pathway (AID 1224846; active = well fitted activation curve with a large enough effect in the signal ratio in the repeat runs, not every such curve was filed as active; the % refers to the signal ratio)
In short: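 Reporter induction in HRE-bla ME-180 cells is taken as agonism: cells sit 5 hrs after plating, receive compounds or DMSO only, incubate 17 hrs at 37C under 5% CO2, and are loaded with CCF4-AM for beta-lactamase FRET measurement.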
% is set by controls: 0 for no effect and ±100 for the full control effect.

CC(C)c1ccc(O)c(C(C)C)c1
inactive: Potency [1] | Potency [2] | Potency [3] | Potency [4] | Potency [5] | Potency [6] | Potency [7] | Potency [8] | Potency [9] | Potency [10] | Potency [12] | activity change, positive = activation [13] -4.92% | Potency [14] | Potency [15] | Potency [16] | Potency [17]
active: Potency [11] 89.8 µM | Potency [18] 21.9 µM

CC(C)=CCCC(C)CCOC(=O)C(C)C (stereo not given)
inactive: Potency [1] | Potency [2] | Potency [3] | Potency [4] | Potency [5] | Potency [6] | Potency [9] | Potency [19] | Potency [10] | outcome [20] | Potency [11] | Potency [14] | Potency [15] | Potency [16] | Potency [17] | Potency [18]

Cc1cccc(N(C)C)c1
inactive: Potency [1] | Potency [2] | Potency [3] | Potency [4] | Potency [5] | Potency [6] | Potency [7] | Potency [8] | Potency [9] | Potency [19] | Potency [10] | outcome [20] | Potency [11] | Potency [12] | activity change, positive = activation [13] -0.051% | Potency [14] | Potency [15] | Potency [16] | Potency [17] | Potency [18]

O=C1OC(OC(=O)c2cccnc2Nc2cccc(C(F)(F)F)c2)c2ccccc21 (stereo not given)
inactive: Potency [1] | Potency [2] | Potency [3] | Potency [4] | Potency [5] | Potency [6] | Potency [7] | Potency [8] | Potency [9] | Potency [12] | activity change, positive = activation [13] -0.557% [at 42.5 µM] | Potency [15] | Potency [16] | Potency [17] | Potency [18]

O=S(O)O
inactive: activity change, negative = inhibition [1] -0.0072% [at 23.6 µM] | viability change, negative = cytotoxic [2] 7.71% [at 19 µM] | activity change, negative = cytotoxicity [3] -3.41% [at 19 µM] | activity, negative = inhibition [4] -9.95% [at 19 µM] | activation [5] -1.32% [at 19 µM] | viability change, negative = cytotoxic [6] -6.77% [at 19 µM] | activation [9] 2.79% [at 19 µM] | activity change, negative = cytotoxicity [19] 0.552% [at 15.8 µM] | activation (H2AX phosphorylation) [10] -2.47% [at 31.6 µM] | activation [20] -0.609% [at 15.8 µM] | activity change, negative = cytotoxicity [11] 3.26% [at 31.6 µM] | activity change, negative = cytotoxicity [14] 3.99% [at 15.8 µM] | activity change, negative = cytotoxic [15] 13.4% [at 15.8 µM] | cytotoxicity [16] -3.65% [at 15.8 µM] | activity change, negative = cytotoxic [17] -0.0421% [at 15.8 µM] | cytotoxicity increase [18] -2.31% [at 15.8 µM]

C=CC/C=C/C/C=C/C/C=C/C
inactive: Potency [1] | Potency [2] | Potency [3] | Potency [4] | Potency [5] | Potency [6] | Potency [7] | Potency [8] | Potency [9] | Potency [19] | Potency [10] | outcome [20] | Potency [11] | Potency [12] | activity change, positive = activation [13] 3.56% | Potency [14] | Potency [15] | Potency [16] | Potency [17] | Potency [18]

Source: PubChem BioAssay (Tox21)
